Screen size: about 410,000 compounds; about 5,100 (1.2%) were called active. Inconclusive results (about 8%) are left out. Shown is part of a subset that was picked to be rich in actives. A call without a number means that no potency is given here. Unmarked numbers belong to inactive results. The call rests on the fitted dose curve; tested in HEK293T cells.
Experiment: High Throughput Screening for Foot and Mouth Disease Virus Antivirals; further: read-out not given here; nearly all actives have a fitted effect of over 45% in size
Details: FMDV antiviral cell-based qHTS; series mostly up to 57.9 µM
Potency means the concentration at half of the fitted maximal effect.

Compound	Potency	activity change, negative = inhibition
Nc1nc(/C(=C/CC(=O)O)C(=O)N[C@@H]2C(=O)N3C(C(=O)O)=CCS[C@H]23)cs1	inactive	–
Cn1c(SCc2ccc(F)cc2)nnc1-c1ccncc1	inactive	–
CC(=O)Nc1ccccc1-c1nc(CNC(=O)c2ccc(Cl)cc2)c(C)o1	inactive	–
CCNS(=O)(=O)c1ccc(CCC(=O)N2CCN(c3ccc(OC)cc3)CC2)cc1	inactive	–
CCN1CCN(C(c2ccc(C)cc2)c2c(O)cc(C)n(Cc3ccco3)c2=O)CC1 (configuration not stated)	inactive	–
Cn1c(=O)c2c(nc(OCc3cccnc3)n2Cc2ccccc2)n(C)c1=O	inactive	–
O=C1CCCCC1C(=O)c1ccccc1 (configuration not stated)	inactive	–
Nc1ncnc2c1ncn2C1CC(O)C(CO)O1 (configuration not stated)	inactive	–
Cc1cc(C)cc(CN2CCc3nnc(C(NS(C)(=O)=O)C(C)C)n3CC2)c1 (configuration not stated)	inactive	–
COc1cc(/C=C/c2ccc(/C=C/c3cc(OC)c(OC)c(OC)c3)cc2)cc(OC)c1OC	22.4 µM (active)	–
O=S(=O)(c1ccc(Br)cc1)c1nnn2c1nc(NC1CCCCCC1)c1sccc12	inactive	–
CN(Cc1cccc2ncccc12)C(=O)c1cnn(-c2nccc(-c3ccccc3F)n2)c1C1CC1	3.98 µM (active)	–
COc1ccc(C23NCCN2C(=O)c2ccccc23)cc1 (configuration not stated)	inactive	–
Cc1ccccc1OCC(=O)NNC(=O)c1cc(S(=O)(=O)N(C)C)ccc1N1CCCC1	inactive	–
CCOc1ccccc1NC(=O)CSc1ncc(S(=O)(=O)c2ccc(C(C)(C)C)cc2)c(=O)[nH]1	inactive	–
CC1(C)OC2CC3C4CCC5=CC(=O)CCC5(C)C4(F)C(O)CC3(C)[C@]2(C(=O)CCl)O1 (some centres not stated)	inactive	–
Cc1[nH]c2c(C(=O)NCC3Cc4cccc(-c5cccnc5)c4O3)cccc2c1C (configuration not stated)	inactive	–
O=C(c1ccco1)N1CCC2(CC1)CCN(c1ncccn1)CC2	inactive	–
CCCNS(=O)(=O)c1ccc(CCC(=O)N2CCCC2)cc1	inactive	–
CC(C)C(N)C(=O)OCCOCn1cnc2c(=O)[nH]c(N)nc21 (configuration not stated)	inactive	–
CCOC(=O)C1CCCN(C(=O)c2cncc(Br)c2)C1 (configuration not stated)	inactive	–
CC1Cc2cc(S(=O)(=O)CCC(=O)Nc3ccc(F)c(Cl)c3)ccc2N1C(=O)C1CC1 (configuration not stated)	inactive	–
CC(=O)Nc1ccc(S(=O)(=O)N2CCN(c3ccccc3)CC2)cc1	inactive	–
O=C(CC(O)(C(F)(F)F)C(F)(F)F)Nc1ccc(Cl)c(Cl)c1	8.91 µM (active)	–
COc1ccc(NC(C)=O)cc1NC(=O)CN1CCN(C2c3ccccc3-c3ccccc32)CC1	31.6 µM (active)	–

Compound	Potency	activity change, negative = inhibition
CCNc1ncc2nc(CCc3ccccc3)c(=O)n(-c3ccc(OC)cc3)c2n1	inactive	–
CC(C)OC(=O)c1ccc(COc2ccc3ccc(=O)oc3c2)o1	inactive	–
O=C1/C(=C\c2cccnc2)CN(Cc2ccccc2)C/C1=C\c1cccnc1	6.31 µM (active)	–
Cn1c(=O)c2c(nc(Br)n2CCSc2nc3ccccc3o2)n(C)c1=O	inactive	–
CCCn1c(C)cc(C(=O)COC(=O)c2c(C)nn(-c3ccccc3)c2C)c1C	35.5 µM (active)	–
Cc1nc2ccn(Cc3cccs3)c(=O)c2cc1C(=O)NCc1ccc(Cl)cc1	inactive	–
COc1cccc(C(=O)Nc2c3c(nn2-c2cccc(C)c2C)CS(=O)(=O)C3)c1OC	inactive	–
O=C(COC(=O)c1n[nH]c2ccccc12)Nc1ccccc1Br	inactive	–
O=C(CCc1ccccc1F)N1CCN(c2ccccc2)CC1	inactive	–
CS(=O)(=O)N1CCC[C@@]2(CCN(c3ccncc3)C2)C1	inactive	–
COc1ccccc1-n1nnnc1S(=O)(=O)Cc1ccc(Cl)cc1	10 µM (active)	–
N#CC1=C(N)Oc2cc(O)ccc2C1C1CCCCC1 (configuration not stated)	inactive	–
CC1O[C@@H](Oc2c(-c3ccc(O)c(O)c3)oc3cc(O)cc(O)c3c2=O)C(O)C(O)C1O (some centres not stated)	inactive	–
COc1cccc(-c2ccc(O)c(CNC3CN4CCC3CC4)c2)n1 (configuration not stated)	inactive	–
CC(C)(C)n1ncc2c(=O)n(Cc3ccc(Cl)cc3)cnc21	25.1 µM (active)	–
CC(C)NC[C@H](O)c1ccc2ccccc2c1	inactive	–
CCn1cc(CN2CCC(C(=O)Nc3cccc(-c4cccc(Cl)c4)c3)CC2)c(C)n1	inactive	–
CCOC(=O)CCP(=O)(O)C(O)(c1ccccc1)c1ccccc1	inactive	–
Cc1ccc(Nc2c3c(nc4ccccc24)CCC3)cc1	17.8 µM (active)	–
CCOC(=O)c1cc2c(=O)n3ccccc3nc2n(CC2CCCO2)c1=NC(=O)c1ccccc1F (configuration not stated)	inactive	–
CCCCC/C=C\C/C=C\C/C=C\CCCCCCC(=O)NCCO	–	-10.3% [at 6.7 µM]
Cn1cccc1C(=O)N1CCC2(CC1)CN(c1cccc(-c3ccccc3)c1)C2	inactive	–
CNC(=O)N1c2ccccc2C=Cc2ccccc21	inactive	–
O=C(Oc1cc(OC(=O)c2ccccc2)c2c(c1)OC(c1ccc(OC(=O)c3ccccc3)c(OC(=O)c3ccccc3)c1)[C@@H](OC(=O)c1ccccc1)C2)c1ccccc1 (some centres not stated)	inactive	–
O=c1c2sccc2nc(SCc2cc(=O)n3ccccc3n2)n1-c1ccc(Br)cc1	inactive	–

Compound	Potency	activity change, negative = inhibition
CC1=CC(C)(C)Nc2ccc(OC(=O)CN3C(=O)C4CCCCC4C3=O)cc21 (configuration not stated)	20 µM (active)	–
CC(C)CCn1c(=O)c2c(nc3n2CCCN3Cc2ccccc2)n(C)c1=O	inactive	–
CN1[C@@H]2CC[C@H]1CC(OC(=O)c1cc(Cl)cc(Cl)c1)C2 (some centres not stated)	inactive	–
Cc1ccc(-c2nnc(SCc3ccccc3C)o2)cc1	inactive	–
Cc1noc(C)c1-c1cc(NCc2cccnc2)ncn1	inactive	–
CC(=O)c1c(C)[nH]c(C(=O)COC(=O)c2cccc(S(=O)(=O)N(C)c3ccccc3)c2)c1C	11.2 µM (active)	–
Cc1nnc(SCc2cccc(Cl)c2)n(N)c1=O	inactive	–
COc1ccc(CCNC(=O)c2ccc3c(c2)nc(C)n3-c2ccc(Br)cc2)cc1OC	inactive	–
COCCn1c(=O)c(CCc2ccccc2)nc2cncnc21	inactive	–
CCn1c(C(=O)Nc2cc(Cl)ccc2C)cc2sc(Cl)cc21	inactive	–
CCc1cccc(C)c1Nc1c(-c2ccc(N(C)C)cc2)nc2ncccn12	inactive	–
CCS(=O)(=O)c1ncc(N(Cc2ccc(F)cc2)Cc2ccco2)c(C(=O)Nc2cc(C)ccc2C)n1	inactive	–
O=c1oc2ccccc2c(O)c1C(c1ccccc1O)c1c(O)c2ccccc2oc1=O	inactive	–
CCCCSc1[nH]c(=O)c(C(=O)OCC)cc1C#N	inactive	–
CCc1ccc(-c2nn(-c3ccccc3)cc2CSC(=N)N)cc1	39.8 µM (active)	–
FC(F)(F)c1ccccc1-c1cc(NCc2ccccc2)ncn1	inactive	–
COc1ccc(CNC(=O)c2cc3cccc(OC)c3oc2=O)cc1	inactive	–
CN(C)c1ncc2nc(-c3ccc(F)cc3)c(=O)n(Cc3ccc(F)cc3)c2n1	inactive	–
C#CCN(C[C@@H]1[C@@H](OC(=O)NC2CC2)[C@@H](OC(=O)NC2CC2)Cn2c(=O)ccc(=O)n21)S(=O)(=O)c1ccc(C)cc1	20 µM (active)	–
N[C@H](Cc1o[nH]c(=O)c1Cl)C(=O)O	inactive	–
CCCN(C/C=C\I)[C@@H]1CCc2cccc(O)c2C1	inactive	–
CCC(=O)N1CCc2cc(S(=O)(=O)NC(Cc3ccccc3)C(=O)NCc3ccc(C)cc3)ccc21 (configuration not stated)	inactive	–
COc1cccc(N(CC(=O)NC2CCCC2)C(=O)CCCC(=O)Nc2ccccn2)c1	inactive	–
Cc1ccc(C)c(OCCC(=O)Nc2cccc(S(=O)(=O)N3CCCC3)c2)c1	inactive	–
COc1cc(C(=O)NNC(=O)c2ccc(S(=O)(=O)N3CCCCC3)cc2)cc(OC)c1OC	inactive	–

Compound	Potency	activity change, negative = inhibition
CCOC(=O)c1ccc(NC(=O)CC2C(=O)N(c3cccc(OC)c3)C(=O)N2C2CCCCC2)cc1 (configuration not stated)	inactive	–
CC1(C)CC(N2CCN(C(c3ccccc3)c3ccccc3)CC2)=CC(=[N+]2CCCCC2)C1	2.82 µM (active)	–
CCN(CC(=O)NCCc1ccccc1)S(=O)(=O)c1ccc(C)cc1	inactive	–
Cc1ccc(-c2cn3cc([N+](=O)[O-])ccc3n2)cc1	11.2 µM (active)	–
O=C(/C(=C/c1cccc(Cl)c1)c1nc2ccccc2[nH]1)c1ccccc1	7.94 µM (active)	–
CCc1nc(-c2cc(S(=O)(=O)N3CCN(c4ccc(OC)cc4)CC3)ccc2OC)no1	inactive	–
COc1ccc(OCc2ccc(-c3nc(C#N)c(N4CCN(c5ccccc5)CC4)o3)o2)cc1	inactive	–
CC(C)(C)OC(=O)NNc1c2ccccc2nc2ccccc12	20 µM (active)	–
O=C(COc1nc2ccccc2nc1N1CCOCC1)NCC(F)(F)F	inactive	–
Cc1ccccc1-c1nc(CS(=O)(=O)CC(=O)N2CCc3ccccc3C2)c(C)o1	inactive	–
COc1cccc(C2C(C(=O)Nc3ccc(C)cc3C)=C(C)Nc3c(C(=O)Nc4ccccc4)cnn32)c1 (configuration not stated)	inactive	–
OCCN1CCN(c2ncnc3c2ncn3[C@H]2CN(Cc3ccco3)C[C@@H](CO)O2)CC1	inactive	–
Cc1sc2nc(-c3ccccc3F)oc(=O)c2c1C	inactive	–
C=CC(=O)c1ccc2ccccc2c1	inactive	–
Cc1cc(C)cc(Oc2nc3c(C)cccn3c(=O)c2/C=C(\C#N)C(=O)NC2CCS(=O)(=O)C2)c1 (configuration not stated)	22.4 µM (active)	–
Cc1ccc(NC(=O)Nc2sc3nc4n(c(=O)c3c2C)CCC(C)CC4)c(Cl)c1 (configuration not stated)	inactive	–
CNc1ccc(-c2nc(-c3ccccc3C)no2)cc1[N+](=O)[O-]	inactive	–
CC(=O)c1c(C)[nH]c(C(=O)OCC(=O)Nc2sc3c(c2C#N)CCCC3)c1C	17.8 µM (active)	–
CCN(CCCNC(=O)Cn1ncc2c([nH]c3ccccc32)c1=O)c1cccc(C)c1	inactive	–
COc1ccc(C)cc1N1C(=O)[C@@H]2C[C@H]1CN2Cc1cccc(OC)c1O	inactive	–
CCOC(=O)c1c(C)[nH]c2c1-c1ccccc1C(=O)C2=O	7.08 µM (active)	–
Cn1c(SCC(=O)N2CCCc3ccccc32)ncc(C(=O)Nc2ccc(F)cc2)c1=O	inactive	–
